Data on 7 sequences can be found in article PMC7862700, “An all-to-all approach to the identification of sequence-specific readers for epigenetic DNA modifications on cytosine”.

What all share (experiment): DAPPL (digital affinity profiling via proximity ligation, sequencing); 10 mM Tris-HCl pH 7.5, 50 mM NaCl, 1 mM DTT, 4% glycerol, room temperature, 30 min; GST-TFs on glutathione beads, 16-mer random dsDNA library, 0.1% formaldehyde crosslink after washing; high values mean tight binding
What all share (details): protein: recombinant; tags: N-terminal GST; dsDNA, one strand shown

One experiment addresses T1, ERF (Homo sapiens, UniProt P50548 1-548).
T1 sequence: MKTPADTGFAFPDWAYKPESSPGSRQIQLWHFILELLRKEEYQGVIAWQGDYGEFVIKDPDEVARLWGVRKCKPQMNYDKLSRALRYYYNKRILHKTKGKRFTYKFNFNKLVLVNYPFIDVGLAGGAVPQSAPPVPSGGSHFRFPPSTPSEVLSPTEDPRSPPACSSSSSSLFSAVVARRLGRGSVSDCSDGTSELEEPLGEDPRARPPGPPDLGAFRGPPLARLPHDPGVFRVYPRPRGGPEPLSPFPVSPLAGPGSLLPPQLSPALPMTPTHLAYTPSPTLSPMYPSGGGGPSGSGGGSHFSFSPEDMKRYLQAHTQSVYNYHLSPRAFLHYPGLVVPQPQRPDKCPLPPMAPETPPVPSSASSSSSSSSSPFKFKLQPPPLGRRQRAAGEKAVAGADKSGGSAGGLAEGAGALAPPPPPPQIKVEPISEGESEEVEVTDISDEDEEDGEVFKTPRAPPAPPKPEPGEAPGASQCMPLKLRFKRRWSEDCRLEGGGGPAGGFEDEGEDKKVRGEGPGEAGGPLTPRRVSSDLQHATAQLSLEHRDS
Summed up: (§1)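 Pools were built from human transcription factors expressed in yeast as GST fusions, captured on glutathione beads and DNA-barcoded, along with a tag-only sample. Incubation with 200 nmole of a 16-mer random double-stranded DNA library lasted 30 min at room temperature in Tris/NaCl/DTT/glycerol buffer, and was followed by washing, 0.1% formaldehyde crosslinking, proximity ligation, PCR amplification and Illumina NextSeq500 sequencing. Binding signal is the quotient of each hexamer's read frequency for a factor and its frequency for the tag-only sample.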

In another experiment the target is T2, ETV3L (Homo sapiens, UniProt Q6ZN32 1-361).
T2 sequence: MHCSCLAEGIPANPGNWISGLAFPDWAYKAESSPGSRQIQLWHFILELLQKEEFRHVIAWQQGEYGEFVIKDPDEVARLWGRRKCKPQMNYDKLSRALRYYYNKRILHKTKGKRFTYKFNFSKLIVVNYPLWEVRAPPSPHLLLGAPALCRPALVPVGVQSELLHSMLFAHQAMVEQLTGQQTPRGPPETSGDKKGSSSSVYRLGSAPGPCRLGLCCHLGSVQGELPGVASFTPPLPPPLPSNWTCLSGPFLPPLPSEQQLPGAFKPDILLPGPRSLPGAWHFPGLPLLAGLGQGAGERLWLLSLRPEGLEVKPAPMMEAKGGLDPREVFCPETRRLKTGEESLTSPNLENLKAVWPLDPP
A digest of the protocol:
as §1

The target of a further experiment is T3, ETS2 (Homo sapiens, UniProt P15036 1-469).
T3 sequence: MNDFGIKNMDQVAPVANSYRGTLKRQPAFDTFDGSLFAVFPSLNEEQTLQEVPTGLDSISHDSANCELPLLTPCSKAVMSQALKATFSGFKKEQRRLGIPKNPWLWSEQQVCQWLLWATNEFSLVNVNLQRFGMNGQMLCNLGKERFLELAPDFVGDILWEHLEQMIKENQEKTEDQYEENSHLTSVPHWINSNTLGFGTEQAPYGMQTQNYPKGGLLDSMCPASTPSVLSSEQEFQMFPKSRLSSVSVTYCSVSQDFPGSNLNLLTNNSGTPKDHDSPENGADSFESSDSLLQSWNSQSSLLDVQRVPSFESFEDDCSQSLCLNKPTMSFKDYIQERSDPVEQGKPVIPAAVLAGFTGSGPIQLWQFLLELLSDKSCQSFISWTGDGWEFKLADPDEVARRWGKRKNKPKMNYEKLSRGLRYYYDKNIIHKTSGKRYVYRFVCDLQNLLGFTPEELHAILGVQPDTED
Summed up:
as §1

Another experiment concerns the target T4, SPDEF (Homo sapiens, UniProt O95238 1-335).
T4 sequence: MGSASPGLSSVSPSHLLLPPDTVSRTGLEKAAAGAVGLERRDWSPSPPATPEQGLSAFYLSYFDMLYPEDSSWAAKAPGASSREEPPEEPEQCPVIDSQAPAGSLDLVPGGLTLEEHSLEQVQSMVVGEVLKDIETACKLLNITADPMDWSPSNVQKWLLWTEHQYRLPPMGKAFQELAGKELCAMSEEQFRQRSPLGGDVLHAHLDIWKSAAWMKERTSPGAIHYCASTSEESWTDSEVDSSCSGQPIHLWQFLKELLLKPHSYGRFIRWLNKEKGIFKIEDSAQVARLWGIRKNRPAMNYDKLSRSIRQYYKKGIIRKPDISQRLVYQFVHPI
A digest of the protocol:
as §1

The target in a further experiment is T5, ETV7 (Homo sapiens, UniProt Q9Y603 1-341).
T5 sequence: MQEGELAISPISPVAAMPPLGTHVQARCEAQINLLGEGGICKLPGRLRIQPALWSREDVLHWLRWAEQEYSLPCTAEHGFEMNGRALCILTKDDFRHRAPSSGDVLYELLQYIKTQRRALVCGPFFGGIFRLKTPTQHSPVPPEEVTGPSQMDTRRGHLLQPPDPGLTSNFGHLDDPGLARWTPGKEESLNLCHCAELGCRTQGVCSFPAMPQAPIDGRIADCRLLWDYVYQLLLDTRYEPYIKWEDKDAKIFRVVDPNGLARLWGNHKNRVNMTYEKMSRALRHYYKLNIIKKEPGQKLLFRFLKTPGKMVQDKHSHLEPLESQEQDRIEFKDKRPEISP
A digest of the protocol: as §1

The next experiment has as its target T6, ELF5 (Homo sapiens, UniProt Q9UKW6-2 1-255).
T6 sequence: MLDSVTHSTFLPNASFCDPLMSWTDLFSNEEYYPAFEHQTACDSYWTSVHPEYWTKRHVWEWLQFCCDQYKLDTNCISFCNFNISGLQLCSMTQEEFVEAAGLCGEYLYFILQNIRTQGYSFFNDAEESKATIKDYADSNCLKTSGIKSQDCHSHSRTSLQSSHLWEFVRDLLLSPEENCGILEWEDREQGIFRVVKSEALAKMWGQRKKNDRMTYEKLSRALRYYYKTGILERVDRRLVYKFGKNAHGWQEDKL
Summed up:
as §1

For a further experiment, the target named is T7, ETV3 (Homo sapiens, UniProt P41162-2 1-143).
T7 sequence: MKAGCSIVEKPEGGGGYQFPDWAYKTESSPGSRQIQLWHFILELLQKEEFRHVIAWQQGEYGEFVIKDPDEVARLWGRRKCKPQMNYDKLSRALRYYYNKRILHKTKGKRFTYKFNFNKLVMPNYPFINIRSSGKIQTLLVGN
A digest of the protocol: as §1

Another experiment deals with ETV6 (Homo sapiens, UniProt P41212 1-452). A digest of the protocol:
as §1

Chain of ETV6 (P41212 whole entry): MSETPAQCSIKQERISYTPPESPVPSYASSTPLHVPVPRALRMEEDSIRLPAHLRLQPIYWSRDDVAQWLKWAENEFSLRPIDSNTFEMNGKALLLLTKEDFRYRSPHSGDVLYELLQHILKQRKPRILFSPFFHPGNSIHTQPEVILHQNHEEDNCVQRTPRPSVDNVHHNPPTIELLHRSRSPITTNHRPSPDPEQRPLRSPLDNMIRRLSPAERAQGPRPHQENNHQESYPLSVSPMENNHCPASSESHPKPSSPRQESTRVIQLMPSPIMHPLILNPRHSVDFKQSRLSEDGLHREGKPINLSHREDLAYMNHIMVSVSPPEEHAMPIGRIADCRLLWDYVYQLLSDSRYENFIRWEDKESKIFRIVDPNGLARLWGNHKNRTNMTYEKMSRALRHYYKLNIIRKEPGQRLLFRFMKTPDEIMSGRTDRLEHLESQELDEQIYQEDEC

TCCTAG: the binding signal was 1.26 fold enrichment (6-mer frequency, TF over GST control) with ERF; 1.08 fold enrichment (6-mer frequency, TF over GST control) with ETV3L; 1.26 fold enrichment (6-mer frequency, TF over GST control) with ETS2; 1.4 fold enrichment (6-mer frequency, TF over GST control) with SPDEF; 1.25 fold enrichment (6-mer frequency, TF over GST control) with ETV7; 1.41 fold enrichment (6-mer frequency, TF over GST control) with ELF5. Also, the binding signal is 1.32 fold enrichment (6-mer frequency, TF over GST control) in the experiment with ETV3 and 1.26 fold enrichment (6-mer frequency, TF over GST control) with ETV6.
For TCGCTT, the binding signal with ERF is 1.21 fold enrichment (6-mer frequency, TF over GST control); with ETV3L, 1.24 fold enrichment (6-mer frequency, TF over GST control); with ETS2 it was 1.34 fold enrichment (6-mer frequency, TF over GST control); with SPDEF, 1.18 fold enrichment (6-mer frequency, TF over GST control); in the experiment with ETV7, 1.29 fold enrichment (6-mer frequency, TF over GST control); with ELF5, 1.21 fold enrichment (6-mer frequency, TF over GST control). For the same sequence, the binding signal was 1.24 fold enrichment (6-mer frequency, TF over GST control) with ETV3 and 1.22 fold enrichment (6-mer frequency, TF over GST control) with ETV6.
With CACTTT, the binding signal with ERF was 1.3 fold enrichment (6-mer frequency, TF over GST control); with ETV3L, 1.24 fold enrichment (6-mer frequency, TF over GST control); in the experiment with ETS2, 1.32 fold enrichment (6-mer frequency, TF over GST control); with SPDEF it was 1.16 fold enrichment (6-mer frequency, TF over GST control); with ETV7, 1.26 fold enrichment (6-mer frequency, TF over GST control); with ELF5, 1.23 fold enrichment (6-mer frequency, TF over GST control). Besides, the binding signal was 1.32 fold enrichment (6-mer frequency, TF over GST control) in the experiment with ETV3 and 1.26 fold enrichment (6-mer frequency, TF over GST control) with ETV6.
For the sequence ATAACT, the binding signal is 1.24 fold enrichment (6-mer frequency, TF over GST control) with ERF; 1.22 fold enrichment (6-mer frequency, TF over GST control) with ETV3L; 1.27 fold enrichment (6-mer frequency, TF over GST control) with ETS2; 1.18 fold enrichment (6-mer frequency, TF over GST control) with SPDEF; 1.24 fold enrichment (6-mer frequency, TF over GST control) with ETV7; 1.29 fold enrichment (6-mer frequency, TF over GST control) in the experiment with ELF5. In addition, the binding signal with ETV3 is 1.34 fold enrichment (6-mer frequency, TF over GST control); in the experiment with ETV6 it was 1.27 fold enrichment (6-mer frequency, TF over GST control).
On to CTTTGA, for which the binding signal is 1.18 fold enrichment (6-mer frequency, TF over GST control) in the experiment with ERF; 1.11 fold enrichment (6-mer frequency, TF over GST control) with ETV3L; 1.15 fold enrichment (6-mer frequency, TF over GST control) in the experiment with ETS2; 1.1 fold enrichment (6-mer frequency, TF over GST control) with SPDEF; 1.34 fold enrichment (6-mer frequency, TF over GST control) with ETV7; 1.16 fold enrichment (6-mer frequency, TF over GST control) with ELF5. The binding signal was 1.35 fold enrichment (6-mer frequency, TF over GST control) with ETV3 and 1.25 fold enrichment (6-mer frequency, TF over GST control) with ETV6.
Turning to GCCCTA, the binding signal was 1.21 fold enrichment (6-mer frequency, TF over GST control) with ERF; 1.17 fold enrichment (6-mer frequency, TF over GST control) with ETV3L; 1.22 fold enrichment (6-mer frequency, TF over GST control) in the experiment with ETS2; 1.21 fold enrichment (6-mer frequency, TF over GST control) with SPDEF; 1.12 fold enrichment (6-mer frequency, TF over GST control) with ETV7; 1.11 fold enrichment (6-mer frequency, TF over GST control) with ELF5. In addition, the binding signal in the experiment with ETV3 was 1.18 fold enrichment (6-mer frequency, TF over GST control); in the experiment with ETV6, 1.17 fold enrichment (6-mer frequency, TF over GST control).
Turning to CCTTGG, the binding signal was 1.23 fold enrichment (6-mer frequency, TF over GST control) with ERF; 1.3 fold enrichment (6-mer frequency, TF over GST control) with ETV3L; 1.25 fold enrichment (6-mer frequency, TF over GST control) with ETS2; 1.25 fold enrichment (6-mer frequency, TF over GST control) in the experiment with SPDEF; 1.22 fold enrichment (6-mer frequency, TF over GST control) in the experiment with ETV7; 1.26 fold enrichment (6-mer frequency, TF over GST control) with ELF5. Moreover, the binding signal in the experiment with ETV3 is 1.12 fold enrichment (6-mer frequency, TF over GST control); with ETV6, 1.24 fold enrichment (6-mer frequency, TF over GST control).
